The values below come from ChEMBL document CHEMBL3988442, “University of Dundee, Small-Polar-MMV Screening Library” (2021).

This assay concerns the target T1, Tyrosyl-tRNA synthetase, putative (Trypanosoma cruzi (strain CL Brener)) (UniProt Q4DSP6).
T1 sequence (whole entry): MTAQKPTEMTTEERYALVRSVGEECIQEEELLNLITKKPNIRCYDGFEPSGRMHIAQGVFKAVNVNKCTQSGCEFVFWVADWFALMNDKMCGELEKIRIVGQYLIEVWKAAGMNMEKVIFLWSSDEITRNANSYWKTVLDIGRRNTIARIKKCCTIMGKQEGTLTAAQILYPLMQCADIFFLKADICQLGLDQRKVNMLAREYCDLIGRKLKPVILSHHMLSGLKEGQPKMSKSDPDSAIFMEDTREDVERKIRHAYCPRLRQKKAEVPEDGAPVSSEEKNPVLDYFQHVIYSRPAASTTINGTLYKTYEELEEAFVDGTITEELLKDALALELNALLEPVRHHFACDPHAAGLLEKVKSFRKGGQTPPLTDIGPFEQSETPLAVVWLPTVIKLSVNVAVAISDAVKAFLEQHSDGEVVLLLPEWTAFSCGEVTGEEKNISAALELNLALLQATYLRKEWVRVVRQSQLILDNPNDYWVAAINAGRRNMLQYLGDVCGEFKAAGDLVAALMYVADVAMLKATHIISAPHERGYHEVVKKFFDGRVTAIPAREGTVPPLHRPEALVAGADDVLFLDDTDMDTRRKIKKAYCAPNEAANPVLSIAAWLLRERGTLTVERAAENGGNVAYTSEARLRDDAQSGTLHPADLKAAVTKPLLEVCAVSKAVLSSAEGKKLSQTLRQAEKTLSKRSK
In words: Trypanosoma cruzi tyrosyl tRNA synthetase (TcYRS) SOP. The assay is classed as functional. Details: scale not given: direction of the effect not stated beside the values. To be noted: 30 µM.
Consider `CNC(=O)C1CCN(C(=O)c2ccn(-c3ccc(F)cc3)n2)CC1`, for which the Percent Effect worked out at 23.2%.

With `COc1cccc([C@@H]2CN(C(=O)c3ccc(C)cc3O)C[C@H]2C(=O)O)c1`, the Percent Effect came out at 18.5%.

Consider `O=C(Cc1cccc(F)c1)NCCNCc1ccco1`, for which the Percent Effect was found to be 2.44%.

Take `Cc1ncsc1C(=O)NC1CCN(CC(=O)NCc2ccccc2)CC1`: the Percent Effect came to 16.1%.

Take `CCN1CC(C(=O)N(C)Cc2ccon2)CC1=O` (centres undefined): the Percent Effect is -1.24%.

In the case of `COCc1c(C(=O)O)nnn1Cc1cccc(C(F)(F)F)c1`, the Percent Effect came to 10.3%.

For `O=C(NCC(O)c1cccc(F)c1)c1cccnc1O` (centres undefined), the Percent Effect was 13.6%.

For `Cc1nc(CN2CCOC(Cn3cncn3)C2)nc2ccccc12` (centres undefined), the Percent Effect came out at 0%.

`CCc1nnc2n1CCN(C(=O)CN(C)Cc1ccccc1)C2`: the Percent Effect is 18.5%.

In the case of `CCn1nc(C)c(CNC(=O)c2cn(CCC3CCCCN3)nn2)c1C` (centres undefined), the Percent Effect was 16.1%.

For `CCS(=O)(=O)Nc1ccc(C(=O)NCCCN2CCCC2)cc1`, the Percent Effect was 7.79%.

For the compound `COc1cccc(CN(C)C(=O)CSc2ccc3c(c2)OCCO3)c1`, the Percent Effect is -15.6%.

As for `CC(C)c1cnc(CNc2c(F)cccc2-n2cccn2)o1`, the Percent Effect was found to be 0%.

Take `O=S(=O)(Cc1ccccc1F)NCCCN1CCCCC1`: the Percent Effect is 1.24%.

Take `CN(C)S(=O)(=O)N1CC[C@@H]2CN(Cc3cnn(C)c3)C[C@@H]2C1`: the Percent Effect is -1.28%.

For `CN(C(=O)Cc1ccc2c(c1)OCCO2)C1CCCC1`, the Percent Effect was determined as 10.4%.

Take `C1CC(NCc2nc(C3CC3)no2)CN(Cc2noc(C3CC3)n2)C1` (centres undefined): the Percent Effect was 6.17%.

On to `COCCN1C[C@@H]2CCCO[C@@H]2[C@H](NC(=O)c2cnccn2)C1`, for which the Percent Effect was -12.5%.

On to `Cc1nc2cc(C(=O)N3CCCC(n4cncn4)C3)ccc2n1C` (centres undefined), for which the Percent Effect turned out to be 13.4%.

Turning to `Cc1ccc(CN2CC(C(=O)N3CCCC3)C3(CCOCC3)C2)s1` (centres undefined), the Percent Effect was 0%.

With `Cc1cc(C2CCCN(C(=O)c3cnn(C)c3)C2)ccn1` (centres undefined), the Percent Effect was 11.7%.

On to `COC(=O)N1CCCN(C(=O)NCc2ccc(Cl)s2)CC1`, for which the Percent Effect amounted to 15.2%.

Turning to `NC(=O)CN1CCCN(C(=O)c2ccn(-c3ccccc3)n2)CC1`, the Percent Effect was determined as 7.69%.

As to `CCc1nnc(CN2CCN(C(=O)c3cc4ccccc4[nH]3)CC2)o1`, the Percent Effect worked out at 2.35%.

In the case of `Cn1ncc2c(=O)[nH]c(CN3CCC(Cc4ccccc4)CC3)nc21`, the Percent Effect is 25.9%.

Take `COCCN1C(=O)CO[C@H]2CN(Cc3c[nH]nc3-c3ccccc3)C[C@@H]21`: the Percent Effect was found to be 6.49%.

`CC(C(N)=O)S(=O)(=O)Cc1cc(Cl)c2c(c1)OCO2` (centres undefined): the Percent Effect came to 13.6%.

As for `COc1ccc2cc(C(=O)N3CCCCC3CC(N)=O)[nH]c2c1` (centres undefined), the Percent Effect was 12.2%.

For `CC(C)c1nccn1C1CCCN(C(=O)c2cnc[nH]2)C1` (centres undefined), the Percent Effect turned out to be 16.1%.

In the case of `COc1ccc(C(=O)N2CCC(Nc3ccc(C)nn3)CC2)c(F)c1`, the Percent Effect is -2.53%.

In the case of `O=C(c1cnco1)N1C[C@@H]2CC[C@H](Oc3ccccc3F)[C@@H]2C1`, the Percent Effect was -9.09%.

For the compound `CN(C)C(=O)Cc1nc(CN2CCOC(Cn3cccn3)C2)cs1` (centres undefined), the Percent Effect is 0%.

Consider `Cc1ccoc1-c1nnc(CNCCn2cccn2)o1`, for which the Percent Effect stood at 24.1%.

Regarding `O=C(NCc1cnc2n1CCN(Cc1ccsc1)CC2)C1CCC1`, the Percent Effect was determined as 13.6%.

Consider `Cc1ccc(C2CCCCCN2Cc2cn(C)nc2C)s1` (centres undefined), for which the Percent Effect is 14.1%.

Regarding `Cc1cccc(COC[C@H]2CC[C@H]3[C@H](CCN3C(=O)CC3CC3)O2)n1`, the Percent Effect is 19.2%.

With `CC(Cn1cccn1)NC(=O)N(C)Cc1ccc(Cl)s1` (centres undefined), the Percent Effect worked out at 3.8%.

For the compound `Fc1ccc(-c2nnc(CN3CCOC(Cn4cncn4)C3)o2)cc1` (centres undefined), the Percent Effect is -14.6%.

Turning to `CCc1noc(C2CCCCN2C(=O)c2nnc3ccccc3n2)n1` (centres undefined), the Percent Effect amounted to 17.9%.
